Results filed as inconclusive are left out. Unmarked numbers belong to inactive results. Calls come from the whole dose curve; as a rule, active = well fitted cell-killing curve with a large enough effect in the repeat runs; inconclusive = weak or mixed curves; inactive = flat fitted curve, though single readings scatter.
Assay: qHTS assay to identify small molecule antagonists of the TGF-beta/Smad signaling pathway - cell viability counter screen (AID 1346824); note: nearly all actives have a fitted effect of over 50% in size
Settings: SBE-bla HEK293T viability, CellTiter-Glo luminescence; series mostly up to 76.8 µM; viability change, negative = cytotoxic: at the top concentration
Text: U.S. Tox21 Program National Center for Advancing Translational Sciences [NCATS] NIH Chemical Genomics Center [NCGC] U.S. Environmental Protection Agency [EPA] National Institutes of Environmental Health Sciences [NIEHS] National Toxicology Program [NTP] U.S. Food and Drug Administration [FDA] Tox21 Assay Overview: Transforming growth factor beta (TGF-beta) superfamily consists of a large number of structurally related dimeric proteins that act as hormones or local mediators in regulating a wide range of biological functions. This superfamily includes TGF-betas themselves, the bone morphogenetic proteins (BMPs) and the activins. These ligands induce oligomerization of serine/threonine receptor kinases and phosphorylate the cytoplasmic signaling molecules of Smad protein family. CellSensor SBE-bla HEK 293T cell line (Life Technologies, Carlsbad, CA), responsive to TGF-beta was used to screen Tox21 10K compound library for identification of agonists/antagonists of the Smad signaling pathway. This cell line contains a beta-lactamase reporter gene under control of the Smad binding element (SBE) stably integrated into HEK 293T cells. Also cytotoxicity of the compounds was tested in parallel by measuring the cell viability using CellTiter-Glo assay system in the same wells.
Tox21 Assay Protocol Summary: SBE-bla HEK 293T cells were dispensed at 4,000/well in 5 uL of assay medium into black wall/clear-bottom 1536-well plates using a Multidrop Combi (ThermoFisher Scientific, Waltham, MA) dispenser. After the assay plates were incubated at 37 C and 5% CO2 for an overnight, 23 nL of compounds dissolved in DMSO, positive controls or DMSO only was transferred to the assay plate by a Pintool station (Kalypsys, San Diego, CA). Compound transfer was followed by the addition of 1 uL of 0.25 ng/mL TGF-beta1 or assay buffer using two separate tips of Flying Reagent Dispenser (FRD, Aurora Discovery, San Diego, CA). The assay plates were incubated at 37 C and 5% CO2 for 5 hr. One uL of LiveBLAzer B/G FRET substrate (Life Technologies) was added using a Flying Reagent Dispenser (FRD, Aurora Discovery, San Diego, CA) and the plates were incubated at room temperature for 2 hr. Fluorescence intensity (405 nm excitation, 460 nm and 530 nm emissions) was measured using an Envision plate reader (PerkinElmer, Shelton, CT). For cytotoxicity read, 4 uL of CellTiter-Glo reagent (Promega Corporation, Madison, WI) was added to each well of the assay plates using FRD. After 30 min incubation at room temperature, the luminescence intensity was measured using ViewLux plate reader (PerkinElmer).
% is set by controls: 0 for no effect and ±100 for the full control effect.

| Structure (SMILES) | viability change, negative = cytotoxic |
| --- | --- |
| N#Cc1cc(NC(=O)C(=O)O)c(Cl)c(NC(=O)C(=O)O)c1 | 17.3% [at 35.3 µM] |
| COC(=O)c1ccccc1Cl | -25% |
| Cc1cc2c(cc1CC(=O)c1sccc1S(=O)(=O)Nc1onc(C)c1Cl)OCO2 | 2.37% [at 35.3 µM] |
| Cc1nc2ccc(Cl)cc2[nH]1 | 4.82% |
| CNC(C)=O | 14.3% |
| CNCCc1ccccn1 | 2.16% [at 35.3 µM] |
| Clc1ccc2c(c1)Nc1ccccc1S2 | -10.5% [at 35.3 µM] |
| N=C(N)S(=O)O | 0.679% |
| CC(C)=CCC/C(C)=C\C#N | 1.05% |
| CC/C=C/CCCCCCCCCCOC(C)=O | -23.2% |
| CNC(=O)c1c(I)c(NC(C)=O)c(I)c(C(=O)O)c1I | 3.01% [at 35.3 µM] |
| O=C1c2ccccc2C(=O)N1CO | -19.5% |
| CC(=O)/C=C/C=C1/C2CCC(C2)C1(C)C (stereo not given) | 8.36% [at 35.3 µM] |
| CCCC(=O)OC | 7.54% |
| CCCCC(CC)CCC(CC(C)C)OS(=O)(=O)O (stereo not given) | -2.07% |
| CC1(C)S[C@@H]2[C@H](NC(=O)Cc3ccccc3)C(=O)N2[C@H]1C(=O)O (tested in a mixture with another compound) | -1.49% [at 35.3 µM] |
| O=C(O)Cc1c(Cl)ccc(Cl)c1Cl | 2.6% |
| COC(C)(C)CC(C)=O | 1.22% |
| COc1ccc(Cl)cc1C | -0.142% |
| C=C(C)C(=O)OCCCC | 2.56% |

| Structure (SMILES) | viability change, negative = cytotoxic |
| --- | --- |
| COC(=O)c1cc(Cl)c(NC(C)=O)cc1OC | -6.54% [at 35.3 µM] |
| CN(C)CCc1c[nH]c2ccc(C[C@H]3COC(=O)N3)cc12 | -0.69% [at 35.3 µM] |
| BrCCOc1ccccc1 | 1.27% |
| CCO[Si](CC(C)C)(OCC)OCC | 1.81% |
| C=CCON/C(CCC)=C1\C(=O)CC(C)(C)C(C(=O)OC)=C1O | 4.51% |
| C=CCCCCCCCCOC(C)=O | -0.156% |
| Cc1nnc(C(=O)NC(C)(C)c2nc(C(=O)NCc3ccc(F)cc3)c(O)c(=O)n2C)o1 | 8.47% [at 35.3 µM] |
| C=CCN1CCc2nc(N)sc2CC1 | 10.1% [at 35.3 µM] |
| Cc1ccc2ccccc2n1 | -9.68% |
| CCOc1ccccc1OCCN[C@H](C)Cc1ccc(OC)c(S(N)(=O)=O)c1 | 1.32% [at 35.3 µM] |
| CCN1CCN(C(=O)N[C@@H](C(=O)N[C@@H]2C(=O)N3[C@@H]2SC(C)(C)[C@H]3C(=O)O)c2ccccc2)C(=O)C1=O | -2.81% [at 35.3 µM] |
| CC(=O)OCC(=O)[C@@]1(O)CC[C@H]2[C@@H]3CCC4=CC(=O)C=C[C@]4(C)[C@H]3[C@@H](O)C[C@@]21C | -2.7% [at 35.3 µM] |
| CC(C)c1cc(C(C)C)cc(C(C)C)c1 | -23.5% |
| CCCOc1ccc(C(=O)OCCN(CC)CC)cc1N | 0.0734% [at 35.3 µM] |
| CC(C)(Sc1cc(C(C)(C)C)c(O)c(C(C)(C)C)c1)Sc1cc(C(C)(C)C)c(O)c(C(C)(C)C)c1 | 11.1% [at 35.3 µM] |
| CCCCCCCCCCCC(C)=O | 6.67% |
| C=CCN(CC=C)CC=C | 3.59% |
| Cc1ccc(OC(=O)CC(C)C)cc1 | 19% |
| CN(C)CCC[C@@]1(c2ccc(F)cc2)OCc2cc(C#N)ccc21 | 4.21% [at 35.3 µM] |
| NS(=O)(=O)c1cc2c(cc1C(F)(F)F)NCNS2(=O)=O | 6.45% [at 35.3 µM] |
